Growth inhibition data for 21 compounds are collected here from PubChem BioAssay (NCI).

The structures appear in SMILES notation. This is part of a sample that, as a whole, favours compounds with a hit. Of some 79,000 tested, about 15% had one in any assay. Unmarked numbers belong to inactive results. Calls of active or inactive are those of the source. Rule as the data show it: active = growth inhibition above about 70%; inactive = the rest.

Test [1] in a line: NCI Yeast Anticancer Drug Screen. Data for the rad50 strain (AID 155).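 Also: 0% = growth of vehicle-only cultures of the same strain.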 Particulars: S. cerevisiae rad50 strain growth inhibition, active compounds read high; at 50.0 µM unless noted. The gist of the method:
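Relative growth inhibition (compound vs vehicle) was measured in yeast with a defined repair-gene alteration.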

Test [2] in a line: NCI Yeast Anticancer Drug Screen. Data for the mec2-1 strain (AID 157). To be noted: S. cerevisiae mec2-1 strain, active compounds read high; at 50.0 µM unless noted. The gist of the method:
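Cells of the genetically defined mec2-1 yeast strain are incubated with test compound. Inhibition of growth is calculated against vehicle-treated controls.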

Test [3] is described as follows: NCI Yeast Anticancer Drug Screen. Data for the sgs1 mgt1 strain (AID 161).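 Also: 0% = growth of cultures given vehicle only.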 Particulars: S. cerevisiae sgs1 mgt1 strain, active compounds read high; at 50.0 µM unless noted. In outline: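 Genetically altered yeast, compound exposure, growth inhibition relative to vehicle.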
Test [4] can be described thus: NCI Yeast Anticancer Drug Screen. Data for the cln2 rad14 strain (AID 165).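 Also: 0% = growth equal to vehicle treated cultures.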 To be noted: S. cerevisiae cln2 rad14 strain, active compounds read high; at 50.0 µM unless noted. In outline:
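The screen exposed genetically defined yeast (cln2 rad14) to test compounds and scored growth inhibition relative to vehicle-treated controls.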

Test [5] can be described thus: NCI Yeast Anticancer Drug Screen. Data for the bub3 strain (AID 167). Particulars: S. cerevisiae bub3 mutant strain, active compounds read high; at 50.0 µM unless noted. In outline:
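Screening used yeast with an engineered genetic alteration affecting cell cycle control. Compound-exposed cultures were compared with vehicle cultures, and reduced growth was taken as inhibition.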

The nature of test [6]: NCI Yeast Anticancer Drug Screen. Data for the mlh1 rad18 strain (AID 175). To be noted: S. cerevisiae mlh1 rad18 strain growth inhibition, active compounds read high; at 50.0 µM unless noted. The gist of the method:
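Compound-treated yeast growth, normalised to vehicle controls. Strain bears defined DNA repair mutations.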

Turning to `CCSC(SCC)C(NC(C)=O)C(O)C(O)C(O)CO` (stereo unspecified), the growth inhibition in test [1] is 28.7%; in test [2] it was 3.45%; in test [3] it was 3.7%; in test [4], 12.7%; in test [5], 15.2%; in test [6] it was 21.4%.
Regarding `CC(C)(C)OC(=O)C(=[N+]=[N-])C(=O)OC(C)(C)C`, the growth inhibition in test [1] is 8.75%; in test [2], 1.5%; in test [3] it was 2.3%; in test [4], -28.5%; in test [5] it was -7.15%; in test [6], 17.7%.
On to `CCCOC(=O)CCCC(=O)N(C(C)C)C(C)C`, for which the growth inhibition is -12.3% in test [1]; -2.7% in test [2]; 12.2% in test [3]; -29.5% in test [4]; 21.9% in test [5]; 4.65% in test [6].
On to `C=CCC1(CN(C)C)CC/C(=C\c2ccc(Cl)cc2)C1=O` (stereo unspecified), for which the growth inhibition in test [1] is 55.2%; in test [2] it was 23.6%; in test [3] it was 59.8%; in test [4], 42.2%; in test [5] it was 16.3%; in test [6] it was 52.5%.
Regarding `COC1OCC(N=[N+]=[N-])C(OS(C)(=O)=O)C1OS(C)(=O)=O` (stereo unspecified), the growth inhibition in test [1] is -1.65%; in test [2] it was -4.3%; in test [3] it was 6.85%; in test [4], -6.75%; in test [5] it was -16.4%; in test [6], -34.5%.
Consider `CCc1cccc(CC)c1NC(=O)OCCN(CC)CC`, for which the growth inhibition was -3.8% in test [1]; -16.9% in test [2]; 10.4% in test [3]; 16.8% in test [4]; 11.6% in test [5]; 4.15% in test [6].
On to `Cc1nc(N)c(N)c(=O)[nH]1`, for which the growth inhibition in test [1] is -0.6%; in test [2], -1.35%; in test [3] it was -1.75%; in test [4] it was -5.6%; in test [5], -9.6%; in test [6], -2.6%.
Turning to `CCOC(=O)c1ccc(NC(=O)Nc2ccc(F)cc2)cc1`, the growth inhibition in test [1] is 3.5%; in test [2] it was -0.5%; in test [3] it was 1%; in test [4] it was 12.5%; in test [5], 32.5%; in test [6], 5.55%.
As to `CC(C)(C)OC(=O)NCCCCC(N)C(N)=O` (stereo unspecified), the growth inhibition in test [1] was -19.6%; in test [2], -32.2%; in test [3] it was -31.9%; in test [4], 15.8%; in test [5], 5.15%; in test [6] it was -1.95%.
For the compound `O=C(O)CCNc1ccc(Cl)cc1[N+](=O)[O-]`, the growth inhibition in test [1] is 25.8%; in test [2], 26.8%; in test [3], 30.4%; in test [4], 16.1%; in test [5] it was 34.9%; in test [6] it was 25.8%.
Consider `OC(COc1cccc(C(F)(F)F)c1)CN1CCN(c2cccc(F)c2)CC1` (stereo unspecified), for which the growth inhibition in test [1] is 98.7% (active); in test [2] it was 99% (active); in test [3], 99.1% (active); in test [4], 97.9% (active); in test [5] it was 98.7% (active); in test [6] it was 99% (active).
Take `COc1c(Cl)cc(C(c2cc(Cl)c(OC)c(Cl)c2)C(Cl)(Cl)Cl)cc1Cl`: the growth inhibition in test [1] is -11.7%; in test [2], -16.4%; in test [3] it was -13%; in test [4], -23.7%; in test [5] it was -3.95%; in test [6], 10.4%.
As to `CC1CC1C(N)C1CC1C` (stereo unspecified), the growth inhibition in test [1] is 10.3%; in test [2] it was 3.15%; in test [3], -1.95%; in test [4] it was 23.9%; in test [5], 10.8%; in test [6], 8.3%.
Turning to `NNC(=S)N/N=C/c1ccc([N+](=O)[O-])s1`, the growth inhibition is 9.2% in test [1]; -2.4% in test [2]; 24.1% in test [3]; -47.4% in test [4]; -19.8% in test [5]; 6.35% in test [6].
In the case of `CCN(CCO)c1cccc(C)c1`, the growth inhibition in test [1] is -12.2%; in test [2], -19.1%; in test [3] it was -12.5%; in test [4] it was 1.6%; in test [5], -17.4%; in test [6], -7.2%.
In the case of `CCOC(=O)c1sc(N)nc1N1CCCC1`, the growth inhibition in test [1] was 1.65%; in test [2] it was -23.9%; in test [3], -9.65%; in test [4], 10.1%; in test [5] it was 7%; in test [6] it was -2.25%.
With `O=C(/C=C/c1ccccc1)CSc1ncn[nH]1`, the growth inhibition in test [1] is 10.1%; in test [2], 5.4%; in test [3], 8.7%; in test [4] it was 4.75%; in test [5], 19.4%; in test [6], -7.4%.
On to `O=C1CCCc2ccc3c(c21)CC1(Cc2cc4c(cc2C1)CCCC4)C3`, for which the growth inhibition in test [1] was -22.6%; in test [2] it was 9.15%; in test [3], 34%; in test [4], -13.9%; in test [5] it was 32.4%; in test [6], -2.7%.
Consider `CC1CCCCN1Cc1ccccc1COC(=O)c1ccc([N+](=O)[O-])cc1Cl` (stereo unspecified), for which the growth inhibition in test [1] is 41.1%; in test [2] it was 30.4%; in test [3], 49.9%; in test [4] it was 8.85%; in test [5], 21.4%; in test [6], -3.6%.
In the case of `Nc1ncnc2c1ccn2COCCO`, the growth inhibition in test [1] is -8.25%; in test [2], 1.55%; in test [3], 4.7%; in test [4], -43.9%; in test [5], -12.5%; in test [6], -3.9%.
Turning to `C1CSCCSCCS1`, the growth inhibition was 11.6% in test [1]; 0.9% in test [2]; 20.1% in test [3]; 4.85% in test [4]; 28% in test [5]; -4.9% in test [6].
